Tests used:
Assay in all cases: PBM binding z-score (relative to random genomic background probes); higher = stronger binding; sequences stand for … in GC…GCGATTGACAGCGTAGAATGAAGG
[1] = system: FXR:RXRa (NR concentration 270 nM, RXRa partner concentration 90 nM)
Method in brief: (§1)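 Regression normalization was applied to scanned fluorescence from custom Agilent 4×180K protein-binding microarrays. Before scanning, arrays were incubated 1 h with ligand-free nuclear receptor dimers, and binding was detected with antibodies against each partner (one per run). Binding z-scores use the random background probes as reference.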

[2] = system: LXRa:RXRa (NR concentration 270 nM, RXRa partner concentration 90 nM)
Method in brief: as §1

[3] = system: LXRa homodimer (NR concentration 270 nM)
Method in brief: as §1

[4] = system: LXRb:RXRa (NR concentration 270 nM, RXRa partner concentration 90 nM)
Method in brief: as §1

[5] = system: LXRb homodimer (NR concentration 270 nM)
Method in brief: as §1

[6] = system: PPARa:RXRa (NR concentration 270 nM, RXRa partner concentration 90 nM)
Method in brief: as §1

[7] = system: PPARg:RXRa (NR concentration 180 nM, RXRa partner concentration 90 nM)
Method in brief: as §1

[8] = system: PPARg:RXRa 270nM:90nM, anti-RXR (NR concentration 270 nM, RXRa partner concentration 90 nM)
Method in brief: as §1

[9] = system: PPARg:RXRa 30nM:10nM, anti-RXR (NR concentration 30 nM, RXRa partner concentration 10 nM)
Method in brief: as §1

[10] = system: PPARg:RXRa 90nM:30nM, anti-RXR (NR concentration 90 nM, RXRa partner concentration 30 nM)
Method in brief: as §1

[11] = system: PPARg:RXRa DBDmut IVT, anti-RXR (DBD mutation: RXRa K156A/R161A, NR concentration 270 nM, RXRa partner concentration 90 nM)
Method in brief: as §1

[12] = system: PPARg:RXRa IVT, anti-PPARg (NR concentration 270 nM, RXRa partner concentration 90 nM)
Method in brief: as §1

[13] = system: PPARg DBDmut:RXRa IVT, anti-PPARg (DBD mutation: PPARg1 K132A/R137A, NR concentration 270 nM, RXRa partner concentration 90 nM)
Method in brief: as §1

[14] = system: PPARg DBDmut IVT, anti-PPARg (DBD mutation: PPARg1 K132A/R137A, NR concentration 270 nM)
Method in brief: as §1

[15] = system: PPARg homodimer (NR concentration 180 nM)
Method in brief: as §1

[16] = system: PXR:RXRa (NR concentration 270 nM, RXRa partner concentration 90 nM)
Method in brief: as §1

[17] = system: PXR homodimer (NR concentration 270 nM)
Method in brief: as §1

[18] = system: RARa:RXR (NR concentration 270 nM, RXRa partner concentration 90 nM)
Method in brief: as §1

[19] = system: RARa homodimer (NR concentration 270 nM)
Method in brief: as §1

[20] = system: RARb:RXRa (NR concentration 270 nM, RXRa partner concentration 90 nM)
Method in brief: as §1

Row | Sequence | PBM binding z-score [1] | PBM binding z-score [2] | PBM binding z-score [3] | PBM binding z-score [4] | PBM binding z-score [5] | PBM binding z-score [6] | PBM binding z-score [7] | PBM binding z-score [8] | PBM binding z-score [9] | PBM binding z-score [10] | PBM binding z-score [11] | PBM binding z-score [12] | PBM binding z-score [13] | PBM binding z-score [14] | PBM binding z-score [15] | PBM binding z-score [16] | PBM binding z-score [17] | PBM binding z-score [18] | PBM binding z-score [19] | PBM binding z-score [20]
1 | CGAACGAGGGCATGAGTCGATAGCAAATGCCGAT | 0.37 | 0.268 | -0.569 | -0.0412 | -0.951 | 1.48 | 1.74 | 2.28 | 0.37 | 1.93 | 2.97 | 1.89 | -0.75 | -0.876 | 0.211 | 0.0627 | -0.737 | 0.1 | -0.456 | 1.81
2 | ATCGAAAAGTCGACGAGGTGAGTATACACCGTTT | 0.048 | -0.0396 | -0.471 | 0.0525 | -0.29 | 0.426 | 0.914 | 0.0655 | 0.0856 | -0.125 | -0.448 | 0.432 | 0.0649 | 0.51 | -0.218 | 0.103 | -0.0447 | 0.451 | -0.121 | 0.388
3 | AGTCAAAGTTCAGGACGAGGTAACGAAAAGCACG | 4.17 | 3.54 | 0.921 | 1.92 | 0.307 | 3.39 | 4.87 | 5.02 | 2.18 | 4.04 | 0.0438 | 2.03 | 0.538 | 0.477 | 1.63 | 2.75 | 1.22 | 2.71 | 0.551 | 4.3
4 | GTACCAAGGTGAATACGTCGTTGATGAGTAGGCG | 0.119 | -0.0604 | -0.411 | -0.17 | -0.867 | 0.781 | 0.854 | 0.362 | 0.117 | 0.456 | 1.17 | 1.59 | -0.251 | -0.137 | -0.116 | -0.261 | -0.456 | 0.186 | 0.0524 | 1.03
5 | CCGACTGGGGCAAAGGTTCCCATACTCAGTACGA | -0.153 | -0.12 | -0.431 | -0.0438 | -1.02 | 3 | 7.57 | 6.87 | 6.55 | 6.97 | 4.43 | 4.51 | -0.428 | -0.816 | -0.0222 | -0.128 | -0.291 | 0.588 | 0.117 | 0.831
6 | TCTAGCAGACCAGAGGGTCACTCAAGAGGTACGG | 0.955 | 0.817 | -0.662 | 1.1 | -1.39 | 2.15 | 0.882 | 1.31 | 1.8 | 1.61 | 0.667 | -0.0326 | -0.965 | -2.06 | 0.364 | 1.38 | -0.694 | 1.85 | -0.734 | 1.81
7 | TAGCCTAGGTCATGGGCCAGTCTACCACGCGAAC | 4.36 | 3.2 | 0.0919 | 2.04 | -0.312 | 4 | 3.34 | 3.49 | 0.699 | 2.48 | 1.64 | 3.21 | 0.44 | 0.137 | 1.7 | 1.48 | -0.884 | 2.52 | -0.257 | 3.74
8 | GCGACTGGGGCATCAGCAGGTTACCTTAACTTAA | -0.0462 | -0.17 | -0.509 | 0.761 | -0.96 | 1.16 | 0.496 | 0.878 | -0.313 | 0.578 | 3.64 | 3.03 | -1.1 | -0.949 | 0.152 | 0.367 | -0.375 | 0.558 | -0.549 | 0.828
9 | CCAGACTGGTGAGAAGGTAACTCAGCCTCGATTA | -0.309 | -0.491 | -0.22 | -0.472 | -0.739 | -0.19 | 0.0437 | -0.117 | -0.431 | -0.102 | -0.548 | -0.378 | -1.06 | -0.669 | 0.4 | -0.321 | -0.553 | -0.228 | -0.0331 | -0.455
10 | CAAACTAGGTCACACAGGTCAAAGTCCGTGCGTA | 5.67 | 5.43 | 4.2 | 4.82 | 0.995 | 5.71 | 9.3 | 7.72 | 5.14 | 7.46 | 8.75 | 9.19 | 1.71 | 1.11 | 2.43 | 4.78 | 4.14 | 4.85 | 0.759 | 4.59
11 | ACTATTAGTTGAGACGAGGGTAACCGATAGGTTG | 0.247 | 0.035 | -0.0924 | -0.182 | 0.187 | -0.0411 | 0.515 | 0.0504 | 0.213 | 0.176 | 0.111 | 0.339 | 0.757 | 0.539 | 0.211 | 0.245 | 0.43 | 0.64 | 0.125 | 0.342
12 | ACAGACAGGTGAGTGAAGGTAACTCAGCTGGACG | 0.377 | 0.0321 | -0.247 | -0.255 | -0.625 | 0.294 | 0.762 | 0.0476 | -0.138 | -0.304 | 0.432 | 0.804 | 0.0951 | 0.079 | -0.0829 | -0.379 | -0.472 | 0.0819 | -0.173 | 0.67
13 | CCTATTAGGTGACCATAAGGGCAACCGAAGCTCG | 0.883 | 0.519 | -0.266 | 0.209 | -0.299 | 1.81 | 1.73 | 1.56 | 0.344 | 0.657 | 5.2 | 4.27 | 0.935 | -0.392 | 0.93 | 0.636 | 0.326 | 1.19 | 0.485 | 1.87
14 | ATCTCTAGGTAAGACTCATTTCAGTGAAGAACGC | 0.503 | 0.373 | 0.526 | 0.488 | 0.888 | -0.0236 | 0.0953 | 0.265 | 0.363 | 0.295 | 2.23 | 1.3 | 0.559 | 1.36 | 1.13 | -0.0936 | 0.605 | 0.211 | 1.77 | 0.27
